hgDAF-12 ag: activates the H. glycines DAF-12 receptor ligand-binding domain | 370,000 tested, 1.8% active | activation, % at 6.8 µM | HEK293 GAL4-hgDAF12 UAS-luciferase reporter, agonist luminescence; normalized to butyrate control | AID 687014;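 active = activation above a cutoff set at the mean of all screened compounds plus 3 SD, cut at about 10% in these data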
SMARCA2 activ: increases SMARCA2 function in MMTV reporter cells | MG213 cells, MMTV-luciferase reporter, dexamethasone, overnight | activation, % at 9.1 µM | 370,000 tested, 1% active | AID 652017; in the data active = activation above about 7.8%
DAX1 inh-1: DAX1 (NR0B1) inhibition, primary screen | HEK293T StAR-luciferase reporter, SF-1/DAX-1 repression relief | inhibition, % at 6.8 µM | 370,000 tested, 1.1% active | AID 652010;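 active = inhibition above the mean over all tested compounds plus 3 SD, cut at about 3.6% in these data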;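 note: higher inhibition means more luminescence from relief of DAX-1 repression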
ssDAF12 agonist: activators of S. stercoralis DAF-12 nuclear receptor | HEK293 ssDAF-12/GRIP1 lit1-tk-luc reporter, luminescence; % of 3 µM dafachronic acid response | 370,000 tested, 1% active | activation, % at 6.8 µM;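 active = activation above the mean over all tested compounds plus 3 SD, cut at about 0.9% in these data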
DAX1 inh-2: NR0B1 (DAX1) inhibition. inhibition, % at 6.75 µM. HEK293 Gal4-DAX1 luciferase reporter, luminescence. P51843. AID 504766. 340,000 tested, 0.99% active;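 active = inhibition above the mean over all tested compounds plus 3 SD, cut at about 4.2% in these data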;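 note: inhibition shows as a rise in luminescence from relieved DAX1 repression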
Target sequence (P51843 207-470 limits assumed): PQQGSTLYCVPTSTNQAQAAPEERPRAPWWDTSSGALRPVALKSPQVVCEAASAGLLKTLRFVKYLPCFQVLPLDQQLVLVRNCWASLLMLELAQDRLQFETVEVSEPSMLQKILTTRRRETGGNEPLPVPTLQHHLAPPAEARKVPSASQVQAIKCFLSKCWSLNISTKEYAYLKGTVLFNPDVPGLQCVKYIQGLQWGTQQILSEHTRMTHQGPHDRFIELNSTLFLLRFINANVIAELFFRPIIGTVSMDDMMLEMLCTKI
hcDAF-12 act: activators of H. contortus DAF-12 nuclear receptor | HEK293 hcDAF-12 lit1-tk-luc reporter, luminescence; 0% DMSO, 100% Δ7-dafachronic acid | 370,000 tested, 1.4% active | activation, % at 6.8 µM | AID 652067;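 active = activation above the mean of all tested compounds plus 3 SD, cut at about 5.5% in these data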
SMARCA2 conf: confirmation of SMARCA2 (BRM) function activators; shares compounds with SMARCA2 activ; MG213 cells, MMTV-luciferase with dexamethasone, luminescence, overnight; MG213 cells expressing E1A, Rb sequestered; DMSO wells 0%, reference activator 100%; activation, % at 9.1 µM; 3,500 tested, 30% active; AID 652260;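 active = activation above its plate's cutoff, the mean activation of tested wells plus 3 SD, cut at about 7.9% in these data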
VP16 Luc act: counter-screen for SMARCA2 activators: GAL4-VP16 luciferase reporter activation | shares compounds with SMARCA2 activ | HEK293 GAL4-VP16 pG5luc reporter, luciferase luminescence; scaled: DMSO wells 0%, SAHA wells 100% | activation, % at 9.1 µM | 3,500 tested, 41% active | AID 686939;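 active = activation above the solvent-only control well mean plus 3 SD, averaged across control plates, cut at about 5.2% in these data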
Large screens that a line does not name were inactive (follow-up assays come after a bar, where shown). Compounds with a hit are over-represented: about 4.8% of the library has one in this group of screens.

COc1ccccc1C(=O)N1CCCC(c2nc(-c3cccs3)no2)C1 (configuration not stated)	none (no result: DAX1 inh-2)
COc1ccc(Nc2ncnc3ccccc23)c(OC)c1	SMARCA2 activ 9.0 | SMARCA2 conf inactive | VP16 Luc act inactive
CC(C)(C)c1nnc(NC(=O)c2ccc3c(c2)OCO3)s1	SMARCA2 activ 10.4 | SMARCA2 conf 8.4 | VP16 Luc act 6.4
COc1cc(C2C(C#N)=C(N)Oc3cc(O)ccc32)cc(OC)c1OC (configuration not stated)	none
COc1ccc(-c2cnc3c(NC=O)cc(-c4ccc(S(C)(=O)=O)cc4)cn23)cc1OC	SMARCA2 activ 10.9 (no result: DAX1 inh-2) | SMARCA2 conf 11.1 | VP16 Luc act inactive
CCN(CC)C(=O)CC[C@H]1CC[C@]2(CCCN(C(=O)c3cccnc3)C2)O1	none (no result: DAX1 inh-2)
COCC1CCN(Cc2nc(COc3ccccc3)no2)C1 (configuration not stated)	SMARCA2 activ 8.3 | SMARCA2 conf inactive | VP16 Luc act inactive
CCCC(=O)Nc1ccc(-c2csc(NNC(C)=O)n2)cc1	SMARCA2 activ 12.4 | SMARCA2 conf inactive | VP16 Luc act inactive
O=C(Oc1c(CN2CCOCC2)cc(Cl)c2cccnc12)c1cccs1	SMARCA2 activ 33.4 | SMARCA2 conf 15.7 | VP16 Luc act inactive
O=S1(=O)CCC(N(N=Cc2ccco2)c2ccccc2)C1 (configuration not stated)	none (no result: DAX1 inh-2)
Cc1ccc2nc(N3C(=O)CNC3=S)sc2c1	SMARCA2 activ 15 (no result: DAX1 inh-2) | SMARCA2 conf inactive | VP16 Luc act 16
CN(C)[C@@H]1CCN(c2cccc3c2S(=O)(=O)N2CC[C@@H](C2)O3)C1	none (no result: DAX1 inh-2)
S=C(Nc1ccc(I)cc1)OC1CCC12CCC(c1ccccc1)CC2 (configuration not stated)	none (no result: DAX1 inh-2)
CCN(CC)C(=O)CC[C@@H]1CC[C@]2(CCCN(Cc3nccs3)C2)O1	none (no result: DAX1 inh-2)
O=C(Cc1ccc(-c2ccccc2)cc1)Nc1ccccn1	SMARCA2 activ 9.9 | SMARCA2 conf 16 | VP16 Luc act inactive
COc1ccc(S(=O)(=O)N2CCOCC2)cc1NC(=O)CCNC(=O)c1ccc(Cl)cc1	SMARCA2 activ 8.1 | SMARCA2 conf inactive | VP16 Luc act inactive
COc1ccc(C(=O)N2C(=S)NC(=O)/C2=C\c2ccc(C)cc2)cc1	hgDAF-12 ag 12, SMARCA2 activ 13 | SMARCA2 conf inactive | VP16 Luc act inactive
CN1C(=O)c2cc(NC(=O)C3CC3)ccc2OC[C@H]2O[C@@H](CC(=O)NC3CCC3)CC[C@@H]21	none (no result: DAX1 inh-2)
N#C/C(=C\c1ccc[nH]1)C(=O)Nc1ccccc1[N+](=O)[O-]	SMARCA2 activ 10.7 | SMARCA2 conf 13.8 | VP16 Luc act 6.1
O=C(C1CCCN1S(=O)(=O)c1ccc(Br)s1)N1CCc2ccccc2C1 (configuration not stated)	none (no result: DAX1 inh-2)
CSc1nc(SCCN(C)C)c2c3c(sc2n1)COC(C)(C)C3	SMARCA2 activ 8.1 | SMARCA2 conf inactive | VP16 Luc act inactive
CCOC(=O)N1CCN(C(=O)C[C@@H]2C(=O)N(Cc3ccc(OC)cc3)C3=CCN(C(=O)OC(C)(C)C)C[C@]32C(=O)OCC)CC1	none (no result: DAX1 inh-2)
Cc1cc2ccccc2n1CCNC(=O)Cc1ccccc1	none
CC(=O)Nc1cc(C(=O)OCC(=O)c2ccccc2)ccc1C	hgDAF-12 ag 12.2, SMARCA2 activ 8.3, hcDAF-12 act 7.0 | SMARCA2 conf inactive | VP16 Luc act 10.0
C=CCOC(=O)N1CCN(C(=O)c2ccc3nc(C)n(C4CCCC4)c3c2)CC1	none (no result: DAX1 inh-2)
Cc1nn2c(-c3ccc(F)cc3)ccnc2c1Br	none
CC(NC(=O)CN1C(=O)NC2(CCCCCCC2)C1=O)c1ccccc1 (configuration not stated)	none
Oc1ccccc1C=Nn1c(-c2ccccc2F)n[nH]c1=S	none (no result: DAX1 inh-2)
O=C(OC12CCCN(C1)/C(=C/c1ccncc1)C2)c1ccco1 (configuration not stated)	none (no result: DAX1 inh-2)
Cc1nc2ccc(S(=O)(=O)NCC(=O)NCc3cccs3)cc2s1	none (no result: DAX1 inh-2)
CCN(CC)C(=O)CSc1nc(N)c2c3c(sc2n1)CC(C)CC3 (configuration not stated)	SMARCA2 activ 8.3 | SMARCA2 conf inactive | VP16 Luc act 8.1
CCOC(=O)[C@]12CCCCC/C=C\1N(CCc1ccc(Cl)cc1)C(=O)[C@H]2CC(=O)NCCCCc1ccccc1	none (no result: DAX1 inh-2)
Cc1cc(NC(=O)c2ccccc2[N+](=O)[O-])ccc1Br	SMARCA2 activ 8.2, DAX1 inh-2 4.8 | SMARCA2 conf 13 | VP16 Luc act 6.3
COc1ccc(COC(=O)c2nc3nc(C)cc(C)n3n2)cc1F	SMARCA2 activ 8.2 | SMARCA2 conf inactive | VP16 Luc act inactive
Nc1cc2ccccc2oc1=O	none
CCCCN(C(=O)Cc1cccs1)c1nnc(-c2cccnc2)s1	SMARCA2 activ 11 | SMARCA2 conf 7.9 | VP16 Luc act 5.5
COc1ccccc1C(=O)NC1CCCCCCC1	SMARCA2 activ 8.0 | SMARCA2 conf inactive | VP16 Luc act inactive
Cc1ccc(NC(=O)c2cc(-c3ccc4c(c3)OCO4)on2)cc1C	none
O=C(Nc1ccc2c(c1)ncn2-c1ccccc1)c1ccco1	SMARCA2 activ 11 | SMARCA2 conf 16 | VP16 Luc act 7.9
O=C(COn1nnc2ccccc21)N1CCN(Cc2ccccc2)CC1	SMARCA2 activ 10 | SMARCA2 conf inactive | VP16 Luc act inactive
O=C(CSc1nnc(-c2ccc(Cl)cc2)n1C1CCCCC1)NN=Cc1c(O)ccc2ccccc12	none (no result: DAX1 inh-2)
CCc1ccc(NC(=O)c2n[nH]c(=O)c3ccccc23)cc1	SMARCA2 activ 8.6 | SMARCA2 conf inactive | VP16 Luc act 6.3
Cc1ccc(C(=O)NCCc2ccccc2)cc1	none (no result: hgDAF-12 ag, SMARCA2 activ, DAX1 inh-1, ssDAF12 agonist, hcDAF-12 act)
Cc1cc2c(c(=O)o1)[C@@]1(C(=O)N(C)c3ccccc31)C1=C(CCCC1=O)O2	none (no result: DAX1 inh-2)
COCCNC(=S)Nc1ccc(N2CCOCC2)c(S(=O)(=O)Nc2ccccc2OC)c1	SMARCA2 activ 15.9 | SMARCA2 conf inactive | VP16 Luc act inactive
Cc1ccc(S(=O)(=O)N/N=C\c2ccc(Cl)c([N+](=O)[O-])c2)cc1	SMARCA2 activ 11 | SMARCA2 conf inactive | VP16 Luc act inactive
COc1cc(/C=N/Nc2ccccc2)ccc1OC(=O)c1cccs1	SMARCA2 activ 9.7 (no result: DAX1 inh-2) | SMARCA2 conf inactive | VP16 Luc act inactive

Screening results: PubChem BioAssay, The Scripps Research Institute Molecular Screening Center
